About 2,000 (36%) of roughly 5,500 compounds were called active. Another 18% or so got no clear call; they are omitted. Rule as the data show it: active = normalized growth mostly below about 0.91 (no sharp cut-off); inconclusive = no clear call, values can overlap the other calls; inactive = mostly above about 0.92. The list shows a part of the results.
Test: chemical genetic growth profiling, strain panel (AID 1159580);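 also: tested at 20 µM; growth read once vehicle control cultures reached saturation at 30 °C; 1 = growth at the plate median or of vehicle wells; lower values mean less growth of the strain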
Settings: S. cerevisiae deletion strains, growth OD

Measured: normalized growth

CCn1cc(C(=O)O)c(=O)c2ccc(Cc3ccccc3)nc21
inactive: locus YAL013W, strain DEP1, active compounds read low 1.03 | locus YAL040C, strain CLN3, active compounds read low 1 | locus YCL061C, strain MRC1 (second series), active compounds read low 1.01 | locus YDR363W, strain ESC2, active compounds read low 1.01 | locus YER002W, strain NOP16, active compounds read low 0.964 | locus YGR078C, strain PAC10, active compounds read low 0.971 | locus YJR075W, strain HOC1, active compounds read low 1.02 | locus YMR263W, strain SAP30, active compounds read low 1 | locus YMR307W, strain GAS1, active compounds read low 1 | locus YNL128W, strain TEP1, active compounds read low 0.988 | locus YNL153C, strain GIM3, active compounds read low 0.923 | locus YNL175C, strain NOP13, active compounds read low 0.972 | locus YNL197C, strain WHI3, active compounds read low 0.942 | locus YNL224C, strain SQS1, active compounds read low 0.965 | locus YNL322C, strain KRE1, active compounds read low 0.991 | locus YOR083W, strain WHI5 (second series), active compounds read low 1.09 | locus YPL241C, strain CIN2, active compounds read low 1.01

Source: PubChem BioAssay AID1159580 (chemical genetic matrix, 2015)
